# About 11,000 (3.5%) of roughly 310,000 compounds were called active. Roughly 8% stayed inconclusive and do not appear here. The call rests on the fitted dose curve; in most records, active means well fitted inhibition curve with a large enough effect; inconclusive means small, poorly fitted or top-dose-only effect, or effect the other way; inactive means flat fitted curve, though single readings scatter. The sample as a whole holds a higher share of actives than the screen did.
# Test: VP16 counterscreen qHTS for inhibitors of ROR gamma transcriptional activity;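 further: Gal4-VP16 expression switched on by copper sulfate through the metallothionein promoter; nearly all actives have a fitted effect of over 50% in size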
# Details: Drosophila S2 Gal4-VP16 UAS-luciferase, luminescence, 20 h; series mostly up to 53.6 µM; activity, negative = inhibition: at the top concentration
# From the text: NIH Molecular Libraries Probe Production Network [MLPCN]
# NIH Chemical Genomics Center [NCGC]
# Assay Provider: Dan Littman, New York University
# The retinoic acid-related orphan receptor (ROR) gamma is a transcription factor that has a central role in the differentiation of Th17 cells, a subset of T helper cells that secrete the inflammatory cytokines IL-17, IL-17F, and IL-22. Th17 cells have been implicated in graft versus host disease, autoimmune disease and asthma. ROR gamma is induced in naive T helper cells in the presence of TGF-beta combined with IL-6, IL-21, or IL-23, and thereafter directs the expression of the Th17 lineage cytokines. To identify nonspecific inhibitors, a Drosophila Schneider cell line was stably transfected with two vectors: a gene expressing a fusion of the Gal4 DNA binding domain and VP16 transactivation domain under the control of the metallothionine promoter and a Photinus luciferase reporter regulated by the Gal4 binding site enhancer, UAS. […] Small molecule inhibitors that inhibit components common to the RORgt and VP16 assays, such as the Gal4 DNA binding domain or the UAS luciferase reporter, will be active in both assays and thus scored as nonspecific.
# For screening, 600 cells in 4 uL/well were dispensed into white solid 1536-well plates (Grenier) using a solenoid-based dispenser. Following transfer of 23 nL compound or DMSO vehicle by a pin tool, the plates were incubated 1 hr at ambient temperature, and 1 uL/well copper sulfate (700 uM final concentration) was added. The plates were centrifuged 15 s at 1000 RPM and incubated 20 hr at ambient temperature. After addition of 1.5 uL Photinus luciferase detection reagent, the plates were incubated 10 min at ambient temperature and then read by a ViewLux (Perkin Elmer) to detect luminescence.
# On the % scale 0 is the no-effect control and ±100 the full control effect; potency means the concentration at half of the fitted maximal effect.
SMILES,"activity, negative = inhibition",Potency
COC(=O)c1ccc(Nc2ncnc3sccc23)cc1,3.15% (inactive),
S=C(NCc1cccnc1)Nc1ccc(Cl)cc1Cl,-10% (inactive),
CCN(CC)C(=O)COc1coc(CN2CCN(Cc3ccccc3)CC2)cc1=O,2.76% (inactive),
CC(C)c1ccc(N2CCN(C(=O)c3ccccc3NC(=O)/C=C(\C(=O)O)c3ccccc3)CC2)cc1,,1.12 µM (active)
COC(=O)CN1C(=O)[C@H]2[C@@H](/C=C/c3ccccc3)N3C(=O)CN(CC4CC4)C(=O)[C@@]3(Cc3ccccc3)[C@H]2C1=O,3.02% (inactive),
CC(C)c1nc(SCC(=O)Nc2cccc(C(=O)O)c2)c2c3c(sc2n1)CCCC3,13% (inactive),
O=C(/C=C/c1ccco1)NC(=S)N1CCCCC1,,22.4 µM (active)
Cc1cccc(CCNS(=O)(=O)c2ccc3c(c2)NC(=O)CO3)c1,10.3% (inactive),
O=S(=O)(Cc1cc(Cl)nc(-c2cccnc2)n1)c1ccccc1,-13.2% (inactive),
Cc1nc2sc3c(c2c(=O)n1NC(=O)CCl)CCCC3,0.993% (inactive),
CC(=O)c1ccc(N2CCN(C(=O)CCc3ccccc3)CC2)cc1,10.4% (inactive),
Cc1ccc(C(=O)COC(=O)CCN2C(=O)C3C4CCC(C4)C3C2=O)cc1C (stereo not drawn),6.49% (inactive),
COc1ccc(N(Cc2ccc(N(C)C)cc2)C(=O)c2ccc(S(C)(=O)=O)cc2)cc1,3.23% (inactive),
O=C(CNC(=O)c1cccnc1)N/N=C/c1cccnc1,-1.32% (inactive),
O=C(C1CCN(Cc2ccc(Cl)cc2)CC1)N1CCN(Cc2ccc3c(c2)OCO3)CC1,-22.4% (inactive),
CCN(CC(=O)Nc1ccc(C)c(S(=O)(=O)N(C)C)c1)Cc1ccccc1,-1.1% (inactive),
CCOC(=O)c1ccc(N2C(=O)CC(N(C)Cc3ccccc3)C2=O)cc1 (stereo not drawn),-0.343% (inactive),
N=c1oc2ccccc2cc1C(=O)NCc1ccccc1,26.3% (inactive),
Cc1ccc(Cn2c(C)c3cnn(CC(=O)NCc4ccccn4)c(=O)c3c2C)cc1,-20.9% (inactive),
O=C(N/N=C/c1ccccn1)c1cccc(NC(=O)c2ccc(Cl)cc2)c1,-1.57% (inactive),
Cc1cccc(C(=O)NC(=S)N(C)C2CCCCC2)c1,,2.24 µM (active)
CCC(=O)c1cn(CCOc2ccccc2OC)c2ccccc12,-8.86% (inactive),
CC(C)(C)SCCSC1=CC(=O)CC(c2ccccc2)C1 (stereo not drawn),28.7% (inactive),
CCOC(=O)N1CCN(Cc2nc(N)nc(Nc3ccc(C)cc3)n2)CC1,15.3% (inactive),
CNC(=O)C(NC(=O)c1ccccc1)=C(C)C,-6.26% (inactive),
CC(C)c1ccc2c([Si](C)(C)C)c3c(nc2c1)-c1cccc(=O)n1C3,4.7% (inactive),
COc1ccc(Oc2c(Cl)cnn(-c3ccccc3)c2=O)cc1,-16.5% (inactive),

SMILES,"activity, negative = inhibition",Potency
Cc1occc1C(=O)NC1CCCN(Cc2ccc(CC(C)C)cc2)C1 (stereo not drawn),-15.5% (inactive),
CCOC(=O)C1CCN(C(=O)COc2cccc3ccccc23)CC1,8.47% (inactive),
CCOC(=O)c1c(NC(=S)Nc2ccccc2)sc2c1CCN(C)C2,-15.1% (inactive),
COc1ccc(C(=O)NCc2nnc(SCC(=O)Nc3cccc(OC)c3)o2)cc1,-0.7% (inactive),
CCCCN1C(=S)NC[C@@H]1C(C)CC (stereo partly drawn),,10 µM (active)
COC(=O)c1cccc(N(C(=O)CNC(=O)c2cccs2)C(C(=O)NCC2CCCO2)c2ccc(OC)c(OC)c2)c1 (stereo not drawn),-2.8% (inactive),
COc1cccc(CN(C)CC(O)COC(c2ccccc2)c2ccccc2C)c1 (stereo not drawn),-7.19% (inactive),
Cc1ccc(S(=O)(=O)NC2CCCCCC2)cc1C(N)=O,-7.37% (inactive),
CC(=O)CCC(=O)c1ccc2ccccc2c1,-10.3% (inactive),
COc1ccc(-c2nc(-c3ccccc3)no2)c(OC)c1,,4.47 µM (active)
CCOC(=O)C1(O)CC(C)=NN1C(=O)c1cccc(Br)c1 (stereo not drawn),5.42% (inactive),
O=C(C[n+]1cc(Br)cc2ccccc21)c1ccc(F)cc1,16.3% (inactive),
CCCCNC(=S)NNC(=O)c1cc(C)on1,,11.2 µM (active)
CC(=O)c1cccc(OCc2cc(C(=O)NC(C)Cc3cccnc3)no2)c1 (stereo not drawn),16% (inactive),
COc1cc(/C=N/Nc2nn3cnnc3c3ccccc23)cc(OC)c1OC,-27% (inactive),
CC(C)C[C@@H](COc1ccccc1)N1CCN(CC(C)C)CCC1=O,-0.104% (inactive),
CN(Cc1ccccc1)C(=O)C(=O)c1cn(CC(=O)N2CCCC2)c2ccccc12,-8.1% (inactive),
O=C(c1ccco1)N(Cc1nc2ccccc2c(=O)[nH]1)C1CCCC1,,8.91 µM (active)
Cc1ccc(NC(=O)CCC(=O)c2ccc(Br)cc2)cc1,-7.45% (inactive),
CN(C)/C=C1\C=C(c2ccccc2)OC1=O,,35.5 µM (active)
CCC(Cc1ccccc1)NS(=O)(=O)c1ccc2c(c1)NC(=O)CS2 (stereo not drawn),1.55% (inactive),
CCOc1c(Br)cc(/C=C2\C(=O)N(CCC#N)N=C2C)cc1OC,,11.2 µM (active)
CC(=O)c1c(C)oc2ccc(NS(=O)(=O)c3ccc(C(=O)O)cc3)cc12,4.83% (inactive),
O=C(c1ccccc1F)N(Cc1ccccc1)Cc1ccccc1,5.22% (inactive),
CCOc1ccc(NC(=O)CCC(=O)N/N=C/c2ccc([N+](=O)[O-])s2)cc1,-28.5% (inactive),
CC(C)c1ccc(C2C(C(=O)c3ccco3)=C(O)C(=O)N2CC2CCCO2)cc1 (stereo not drawn),15.4% (inactive),
